Experimental findings from the supplement of paper PMC10849652 are described below.

Targets with a hit are over-represented here; the source holds about 7,900 in all. About 0.6% of all pairs of compound and target were hits.

UniProt P43361, sequence (P43361 whole entry, looked up): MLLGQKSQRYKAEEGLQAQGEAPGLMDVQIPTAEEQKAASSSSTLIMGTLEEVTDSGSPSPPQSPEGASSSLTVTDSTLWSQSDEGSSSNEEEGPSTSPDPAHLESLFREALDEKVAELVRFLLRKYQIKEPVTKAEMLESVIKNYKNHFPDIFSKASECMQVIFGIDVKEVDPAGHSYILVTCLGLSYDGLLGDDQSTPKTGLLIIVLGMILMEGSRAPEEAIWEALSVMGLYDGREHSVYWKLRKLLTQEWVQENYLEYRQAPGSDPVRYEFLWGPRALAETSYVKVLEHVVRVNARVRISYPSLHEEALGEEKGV
UniProt Q9NVC6, sequence (Q9NVC6 whole entry, looked up): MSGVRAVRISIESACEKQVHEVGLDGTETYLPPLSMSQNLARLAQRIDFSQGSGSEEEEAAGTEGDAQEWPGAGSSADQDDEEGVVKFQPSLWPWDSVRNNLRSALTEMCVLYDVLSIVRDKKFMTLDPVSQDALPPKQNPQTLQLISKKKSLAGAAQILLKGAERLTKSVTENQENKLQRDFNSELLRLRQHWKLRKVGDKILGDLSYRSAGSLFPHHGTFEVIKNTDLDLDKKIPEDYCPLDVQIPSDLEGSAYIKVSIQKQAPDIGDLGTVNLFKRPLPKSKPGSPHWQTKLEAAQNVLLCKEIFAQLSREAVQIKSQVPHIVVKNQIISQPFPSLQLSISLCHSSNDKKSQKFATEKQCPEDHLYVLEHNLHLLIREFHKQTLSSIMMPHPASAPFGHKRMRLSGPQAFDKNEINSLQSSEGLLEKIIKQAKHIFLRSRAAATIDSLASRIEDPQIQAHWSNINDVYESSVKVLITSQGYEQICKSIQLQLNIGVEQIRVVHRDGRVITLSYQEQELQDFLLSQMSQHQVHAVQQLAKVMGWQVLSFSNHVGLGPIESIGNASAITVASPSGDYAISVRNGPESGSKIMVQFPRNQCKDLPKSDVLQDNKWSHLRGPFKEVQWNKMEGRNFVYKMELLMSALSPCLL
UniProt Q9H6K1, sequence (Q9H6K1 whole entry, looked up): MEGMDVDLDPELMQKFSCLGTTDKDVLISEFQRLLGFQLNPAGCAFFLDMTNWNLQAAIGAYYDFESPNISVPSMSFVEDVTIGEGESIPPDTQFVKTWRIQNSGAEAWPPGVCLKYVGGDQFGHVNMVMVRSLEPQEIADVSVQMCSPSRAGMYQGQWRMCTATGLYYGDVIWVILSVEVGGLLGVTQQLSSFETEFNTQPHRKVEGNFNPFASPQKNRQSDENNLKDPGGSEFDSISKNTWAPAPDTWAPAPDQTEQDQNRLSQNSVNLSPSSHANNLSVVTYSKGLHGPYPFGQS
UniProt Q86UD3, sequence (Q86UD3 whole entry, looked up): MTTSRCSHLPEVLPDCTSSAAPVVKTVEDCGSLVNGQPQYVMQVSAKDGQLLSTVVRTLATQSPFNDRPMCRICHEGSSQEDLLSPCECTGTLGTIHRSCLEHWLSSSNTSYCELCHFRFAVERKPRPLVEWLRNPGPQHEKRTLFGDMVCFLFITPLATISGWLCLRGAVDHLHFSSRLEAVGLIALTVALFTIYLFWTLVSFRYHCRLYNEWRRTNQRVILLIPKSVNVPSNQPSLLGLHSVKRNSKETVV
UniProt Q8NHS3, sequence (Q8NHS3 whole entry, looked up): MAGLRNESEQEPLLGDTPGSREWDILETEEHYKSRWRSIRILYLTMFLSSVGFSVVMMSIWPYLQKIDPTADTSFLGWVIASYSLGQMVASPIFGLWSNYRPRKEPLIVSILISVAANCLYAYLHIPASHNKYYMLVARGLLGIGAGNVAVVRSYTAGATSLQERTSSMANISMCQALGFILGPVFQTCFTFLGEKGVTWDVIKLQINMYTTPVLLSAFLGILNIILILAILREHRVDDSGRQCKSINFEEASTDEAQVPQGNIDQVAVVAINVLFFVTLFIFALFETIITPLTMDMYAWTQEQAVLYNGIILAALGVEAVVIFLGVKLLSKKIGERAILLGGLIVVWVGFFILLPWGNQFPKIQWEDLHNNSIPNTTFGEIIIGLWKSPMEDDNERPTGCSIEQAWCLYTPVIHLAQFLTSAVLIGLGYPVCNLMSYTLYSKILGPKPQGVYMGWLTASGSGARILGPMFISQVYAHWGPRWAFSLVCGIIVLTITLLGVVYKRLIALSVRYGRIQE
UniProt Q96G25, sequence (Q96G25 whole entry, looked up): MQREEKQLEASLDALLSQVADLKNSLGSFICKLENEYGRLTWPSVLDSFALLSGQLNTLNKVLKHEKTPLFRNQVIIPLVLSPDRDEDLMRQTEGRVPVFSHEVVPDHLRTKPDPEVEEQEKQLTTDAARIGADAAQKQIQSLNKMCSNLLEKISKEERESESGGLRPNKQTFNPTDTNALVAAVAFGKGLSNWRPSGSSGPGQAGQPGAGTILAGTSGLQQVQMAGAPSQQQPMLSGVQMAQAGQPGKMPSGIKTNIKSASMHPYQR
UniProt O43934, sequence (O43934 whole entry, looked up): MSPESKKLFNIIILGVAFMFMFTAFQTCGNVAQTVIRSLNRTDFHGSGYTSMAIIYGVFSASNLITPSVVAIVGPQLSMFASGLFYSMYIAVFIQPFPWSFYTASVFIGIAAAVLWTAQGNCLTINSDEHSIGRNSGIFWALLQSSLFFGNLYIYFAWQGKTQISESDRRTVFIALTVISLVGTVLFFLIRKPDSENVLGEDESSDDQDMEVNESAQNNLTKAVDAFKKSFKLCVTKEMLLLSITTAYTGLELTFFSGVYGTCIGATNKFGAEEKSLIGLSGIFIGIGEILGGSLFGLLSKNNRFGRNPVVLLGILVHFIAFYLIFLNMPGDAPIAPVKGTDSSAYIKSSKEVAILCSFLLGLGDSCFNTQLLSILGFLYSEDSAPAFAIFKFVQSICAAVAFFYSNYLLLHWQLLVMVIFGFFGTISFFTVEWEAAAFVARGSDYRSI
UniProt Q9P244, sequence (Q9P244 whole entry, looked up): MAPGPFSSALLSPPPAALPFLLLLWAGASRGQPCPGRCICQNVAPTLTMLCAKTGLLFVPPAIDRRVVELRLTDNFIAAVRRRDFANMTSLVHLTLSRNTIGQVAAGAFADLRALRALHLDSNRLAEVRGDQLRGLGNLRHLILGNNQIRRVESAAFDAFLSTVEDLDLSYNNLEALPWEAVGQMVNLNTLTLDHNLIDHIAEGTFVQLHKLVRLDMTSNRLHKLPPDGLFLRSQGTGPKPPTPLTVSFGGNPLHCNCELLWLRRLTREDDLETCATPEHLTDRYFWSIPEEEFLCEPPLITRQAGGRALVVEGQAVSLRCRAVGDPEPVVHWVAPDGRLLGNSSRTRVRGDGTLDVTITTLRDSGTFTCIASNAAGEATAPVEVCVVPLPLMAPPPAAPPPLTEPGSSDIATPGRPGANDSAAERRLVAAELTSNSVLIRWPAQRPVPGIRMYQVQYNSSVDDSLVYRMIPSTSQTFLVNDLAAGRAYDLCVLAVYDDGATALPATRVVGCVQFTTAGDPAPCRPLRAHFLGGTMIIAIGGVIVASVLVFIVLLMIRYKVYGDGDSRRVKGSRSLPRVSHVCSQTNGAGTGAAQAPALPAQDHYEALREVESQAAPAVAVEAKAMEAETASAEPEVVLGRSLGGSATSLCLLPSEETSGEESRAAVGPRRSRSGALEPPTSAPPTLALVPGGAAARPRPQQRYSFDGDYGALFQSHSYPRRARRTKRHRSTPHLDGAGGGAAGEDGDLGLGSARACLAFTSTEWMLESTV
UniProt Q9Y287, sequence (Q9Y287 whole entry, looked up): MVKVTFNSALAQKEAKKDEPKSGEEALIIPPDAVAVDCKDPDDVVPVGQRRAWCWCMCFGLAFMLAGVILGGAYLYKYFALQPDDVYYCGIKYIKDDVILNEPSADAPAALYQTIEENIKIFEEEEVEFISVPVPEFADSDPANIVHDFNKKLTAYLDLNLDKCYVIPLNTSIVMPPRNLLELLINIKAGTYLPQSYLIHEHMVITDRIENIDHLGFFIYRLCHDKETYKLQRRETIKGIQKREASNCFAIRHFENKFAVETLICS
UniProt Q92551, sequence (Q92551 whole entry, looked up): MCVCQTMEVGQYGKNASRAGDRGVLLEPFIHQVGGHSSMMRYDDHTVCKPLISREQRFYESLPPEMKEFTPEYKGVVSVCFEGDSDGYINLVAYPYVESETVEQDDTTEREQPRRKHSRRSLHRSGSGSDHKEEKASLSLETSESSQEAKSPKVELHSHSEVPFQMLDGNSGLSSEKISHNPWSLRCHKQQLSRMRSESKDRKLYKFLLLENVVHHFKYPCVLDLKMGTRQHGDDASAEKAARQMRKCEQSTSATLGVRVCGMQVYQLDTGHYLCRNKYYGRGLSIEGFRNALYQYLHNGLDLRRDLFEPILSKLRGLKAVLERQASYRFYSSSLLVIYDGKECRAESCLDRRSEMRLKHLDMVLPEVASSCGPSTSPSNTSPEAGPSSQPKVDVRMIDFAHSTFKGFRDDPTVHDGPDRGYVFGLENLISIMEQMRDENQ
UniProt Q92604, sequence (Q92604 whole entry, looked up): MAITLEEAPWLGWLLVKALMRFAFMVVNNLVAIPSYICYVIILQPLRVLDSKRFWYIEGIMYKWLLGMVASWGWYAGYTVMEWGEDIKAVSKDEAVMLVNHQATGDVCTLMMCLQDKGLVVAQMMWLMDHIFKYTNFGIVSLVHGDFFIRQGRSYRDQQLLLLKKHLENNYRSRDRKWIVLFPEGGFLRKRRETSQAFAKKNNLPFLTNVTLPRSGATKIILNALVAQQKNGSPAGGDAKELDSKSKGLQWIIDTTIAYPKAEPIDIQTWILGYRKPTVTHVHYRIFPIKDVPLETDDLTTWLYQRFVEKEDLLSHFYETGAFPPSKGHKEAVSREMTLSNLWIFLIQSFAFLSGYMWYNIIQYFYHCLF
UniProt Q6UB28, sequence (Q6UB28 whole entry, looked up): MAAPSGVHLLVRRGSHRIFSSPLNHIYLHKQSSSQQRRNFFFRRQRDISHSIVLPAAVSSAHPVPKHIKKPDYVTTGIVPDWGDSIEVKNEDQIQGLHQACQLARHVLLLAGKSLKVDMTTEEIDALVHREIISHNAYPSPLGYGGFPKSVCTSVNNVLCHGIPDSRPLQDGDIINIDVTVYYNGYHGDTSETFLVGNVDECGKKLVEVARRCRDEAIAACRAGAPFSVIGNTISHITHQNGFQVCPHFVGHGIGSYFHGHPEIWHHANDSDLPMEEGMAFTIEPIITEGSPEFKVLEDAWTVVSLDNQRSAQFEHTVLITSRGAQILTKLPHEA

Compound in one assay: CC[C@@H]1C(=O)N(C)c2cnc(Nc3ccc(C(=O)NC4CCN(C)CC4)cc3OC)nc2N1C1CCCC1
Description: log2 fold change, soluble protein after heating vs DMSO (PISA); higher = thermal stabilisation; K562 cells, 10 uM, 30 min; active = over 0.2 and 3.5 SD of the protein, either way, in both replicates (recomputed). A digest of the protocol:
(§1)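 Aliquots of K562 cells (2×10^6 cells/mL) treated with 10 μM compound for 30 min were heated for 3 min over 48°C-58°C. After pooling and extraction in PBS with 0.5% NP-40 at 4°C, soluble protein from a 21,000xg, 90 min spin was quantified by TMTpro 16plex LC-MS/MS with channel sums equalised. Thermal stability is expressed against control samples, from duplicates, as a log2 fold change.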
For the target LRBA, A0A494BZW2, the log2 fold change was -0.04 (inactive).

KIZ (UniProt Q2M2Z5): the log2 fold change was 0.104 (inactive).

In the case of MED22 (UniProt Q15528), the log2 fold change is 0.133 (inactive). On to LRFN1 (UniProt Q9P244), for which the log2 fold change is -0.015 (inactive). Still for that read-out and setting: in the case of ILRUN (UniProt Q9H6K1) it was -0.079 (inactive).

Regarding MFSD1 isoform 6 (UniProt Q9H3U5), the log2 fold change is -0.022 (inactive). As to MAN2B2 (UniProt Q9Y2E5), the log2 fold change is -0.445 (active). With LENG8 (UniProt Q96PV6), the log2 fold change was -0.029 (inactive).

On to MFSD8 (UniProt Q8NHS3), for which the log2 fold change was -0.016 (inactive).

On to LUM (UniProt P51884), for which the log2 fold change is 0.076 (inactive).

As to ITPRID2 (UniProt P28290), the log2 fold change is 0.01 (inactive). Still for that read-out and setting: the value for METAP1D (UniProt Q6UB28) was 0.031 (inactive); that for MED8 isoform 2 (UniProt Q96G25) was 0.027 (inactive); that for MARK2 (UniProt E9PC69) was 0.044 (inactive). KMT2C isoform 3 (UniProt Q8NEZ4): the log2 fold change is -0.908 (active).

On to MELK (UniProt Q14680), for which the log2 fold change was -0.429 (inactive). On to IP6K1 (UniProt Q92551), for which the log2 fold change is 0.127 (inactive).

As to MED25 isoform 3 (UniProt Q71SY5), the log2 fold change was 0.057 (inactive). In the case of MBLAC1 (UniProt A4D2B0), the log2 fold change is 0.112 (inactive). Turning to KIF3B (UniProt O15066), the log2 fold change was 0.156 (inactive). In the case of ILF3 (UniProt Q12906), the log2 fold change was 0.222 (inactive).

Regarding ITM2B (UniProt Q9Y287), the log2 fold change was -0.022 (inactive). On to MAGEA8 (UniProt P43361), for which the log2 fold change was -0.096 (inactive).

As for MED17 (UniProt Q9NVC6), the log2 fold change was -0.011 (inactive).

LPGAT1 (UniProt Q92604): the log2 fold change is -0.206 (inactive). Take MFSD11 (UniProt O43934): the log2 fold change was -0.244 (inactive). For the target MAP4K2 (UniProt Q12851), the log2 fold change was -0.044 (inactive). The same measure, in the same setting: the value for KCNK5 (UniProt O95279) was -0.042 (inactive); that for IL27RA (UniProt Q6UWB1) was -0.12 (inactive).

For MED12 isoform 2 (UniProt Q93074), the log2 fold change is -0.055 (inactive). In the case of MCM10 (UniProt Q7L590), the log2 fold change is -0.074 (inactive). For the target MARCHF3 (UniProt Q86UD3), the log2 fold change was 0.116 (inactive). Take KXD1 (UniProt Q9BQD3): the log2 fold change was -0.154 (inactive). On to MCOLN3 (UniProt Q8TDD5), for which the log2 fold change was 0.094 (inactive). Consider MASTL (UniProt Q96GX5), for which the log2 fold change was -0.02 (inactive). As for ING5 (UniProt Q8WYH8), the log2 fold change was -0.561 (active). As for MAPK14 (UniProt Q16539), the log2 fold change is -0.065 (inactive). On the same count and under the same terms, the value for MAP4 isoform 5 (UniProt P27816) was -0.001 (inactive). Take IMMP1L (UniProt Q96LU5): the log2 fold change was -0.012 (inactive).

Compound in the next assay: CC[C@@H]1C(=O)N(C)c2cnc(Nc3ccc(C(=O)N[C@H]4CC[C@H](N5CCN(CC6CC6)CC5)CC4)cc3OC)nc2N1C(C)C [volasertib]
Described as above. The procedure, abridged:
as §1
Take LRBA, A0A494BZW2: the log2 fold change was -0.025 (inactive). As to KIZ (UniProt Q2M2Z5), the log2 fold change was 0.262 (inactive).

With LRFN1 (UniProt Q9P244), the log2 fold change is 0.033 (inactive). On to ILRUN (UniProt Q9H6K1), for which the log2 fold change is -0.429 (active).

In the case of MFSD1 isoform 6 (UniProt Q9H3U5), the log2 fold change was 0.053 (inactive).

Consider MAN2B2 (UniProt Q9Y2E5), for which the log2 fold change was -0.704 (active). Regarding MFSD8 (UniProt Q8NHS3), the log2 fold change was 0.032 (inactive). In the case of LUM (UniProt P51884), the log2 fold change is 0.225 (inactive). For ITPRID2 (UniProt P28290), the log2 fold change was -0.373 (inactive). With METAP1D (UniProt Q6UB28), the log2 fold change was -0.082 (inactive). On to MED8 isoform 2 (UniProt Q96G25), for which the log2 fold change was 0.1 (inactive). On to MARK2 (UniProt E9PC69), for which the log2 fold change is -0.469 (inactive).

MELK (UniProt Q14680): the log2 fold change is -1.41 (active).

As for IP6K1 (UniProt Q92551), the log2 fold change is -0.176 (inactive).

For the target MED25 isoform 3 (UniProt Q71SY5), the log2 fold change is -0.051 (inactive).

Take MBLAC1 (UniProt A4D2B0): the log2 fold change is 0.148 (inactive). On to KIF3B (UniProt O15066), for which the log2 fold change is -0.009 (inactive). Take ITM2B (UniProt Q9Y287): the log2 fold change was 0.182 (inactive). On the same count and under the same terms, the value for MAGEA8 (UniProt P43361) was -0.386 (inactive); that for MED17 (UniProt Q9NVC6) was -0.021 (inactive); that for LPGAT1 (UniProt Q92604) was -0.401 (active).

On to MFSD11 (UniProt O43934), for which the log2 fold change was 0.021 (inactive).

For MAP4K2 (UniProt Q12851), the log2 fold change is -0.093 (inactive). As to KCNK5 (UniProt O95279), the log2 fold change is -0.174 (inactive).

For IL27RA (UniProt Q6UWB1), the log2 fold change is -0.298 (inactive).

For the target MED12 isoform 2 (UniProt Q93074), the log2 fold change is -0.211 (inactive).

As to MCM10 (UniProt Q7L590), the log2 fold change is 0 (inactive). With MARCHF3 (UniProt Q86UD3), the log2 fold change is 0.011 (inactive). For KXD1 (UniProt Q9BQD3), the log2 fold change is -0.035 (inactive). For MCOLN3 (UniProt Q8TDD5), the log2 fold change is -0.136 (inactive).

Regarding ING5 (UniProt Q8WYH8), the log2 fold change is -1.47 (active). The same measure, in the same setting: in the case of MAPK14 (UniProt Q16539) it was -0.516 (inactive); in that of MAP4 isoform 5 (UniProt P27816), -0.046 (inactive). Consider IMMP1L (UniProt Q96LU5), for which the log2 fold change was -0.055 (inactive).
